Screens from PubChem BioAssay.
The full list was thinned out, with hits kept by preference.
Pf Dd2 growth = qHTS Primary assay for Inhibitors of Plasmodium falciparum Dd2 growth in vitro. P. falciparum Dd2 growth, SYBR Green, 72 h. Potency, µM (doses to about 28.9 µM), for inactives: top-dose activity, negative = inhibition, actives largely listed as inhibitors. 4.3% of 120,000 active; active = well fitted inhibition curve with a large enough effect;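 also: plate controls were DMSO vehicle for no effect and reference drug for full effect; nearly all actives have a fitted effect of over 65% in size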
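Infected erythrocytes (Dd2, 0.3% parasitemia, 2.5% hematocrit final) are added to compound in RPMI-1640/Albumax II medium, grown 72 h at 37C in low oxygen, then lysed with saponin/Triton-X containing SYBR Green and read by fluorescence.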
An asterisk follows results filed as active; [ ] = remark or other dose. Potency is read from the fitted curve at half-maximal effect.

Screening COCc1cc(C)nc2sc(C(=O)Nc3ccccc3O)c(N)c12 returned Pf Dd2 growth 8.91µM*.
For COCc1nc(C2CCCN(C(=O)c3cccc(OC)c3OC)C2)no1 (stereo unspecified) the results were Pf Dd2 growth 7.7%.
COc1ccc(C(=O)N2CCCOCCNC(=O)CC2)cc1F was read as Pf Dd2 growth 0.2%.
For O=C(Cn1c(-c2cccs2)cc2ccccc21)NCCCN1CCN(c2ccccc2F)CC1 the results were Pf Dd2 growth 8.91µM*.
Screening COc1ccc(C(=O)N2CCC[C@H](n3c(=O)n(CC4CC4)c4cccnc43)C2)cc1F returned Pf Dd2 growth 12.6µM*.
CN(C)CC(=O)N1Cc2ccccc2CC2(CCCN(CC3CCNCC3)C2)C1 (stereo unspecified) was read as Pf Dd2 growth 20.1%.
`O=C(c1ccccc1Cl)N1CCCC(c2nn(-c3cccc(Cl)c3)c(=O)[nH]2)C1` (stereo unspecified) gave Pf Dd2 growth inactive.
N#Cc1cccc(CN2Cc3[nH]cnc3C[C@H]2C(=O)NCc2ccco2)c1 was read as Pf Dd2 growth -5.9%[44.1 µM].
Screening COCCOc1cc(C)c2c(c1C)C[C@H](C(C)C(=O)N1CCSCC1)CC2 (stereo partly specified) returned Pf Dd2 growth 10µM*.
Cc1ccoc1C(=O)N1C[C@@H](CO)[C@H](c2nc(C3CC3)no2)C1 was read as Pf Dd2 growth -38.0%.
For CNC(=O)[C@@H]1C[C@H](n2cc(CNC(=O)Nc3cccc(Cl)c3C)nn2)CN1 the results were Pf Dd2 growth 0.6%.
Screening COc1ccccc1CC(=O)N1CCCc2ncc(C(=O)N(C)Cc3ccccc3)cc21 returned Pf Dd2 growth -24.8%[44.1 µM].
`CC(C)n1cc(CN2CCCCCNC(=O)[C@@H]3CCC[C@@H]32)c2ccccc21` gave Pf Dd2 growth inactive.
O=C(OCc1ccccc1)N1CCC(Oc2cnc3c(ccn3-c3cncnc3)c2)CC1 was read as Pf Dd2 growth inactive.
Cc1cccc(OCC2(CNC(=O)C3CCCC3)C[C@@H](O)[C@@H](O)C2)n1 (stereo partly specified) was read as Pf Dd2 growth inactive.
For COc1cccc(S(=O)(=O)N2CCC(Oc3ccc(C(N)=O)cn3)CC2)c1 the results were Pf Dd2 growth -12.8%.
For O=C1CCN(C(=O)C2CCN(S(=O)(=O)c3ccccc3)CC2)CCCCCCN1 the results were Pf Dd2 growth 16.4%.
`CCC1(O)CCC12CCN(C(=O)CC(C)C)CC2` (stereo unspecified) gave Pf Dd2 growth -22.0%.
CCC(C)NC(=O)C1COC2(CCN(C(=O)c3cccc(OC)c3)CC2)N1C(=O)c1ccccc1 (stereo unspecified) was read as Pf Dd2 growth -27.2%.
Screening CCc1ccccc1N(C)C(=O)Cc1c(C(=O)O)c(C)cn1C returned Pf Dd2 growth -11.4%.
For O=C(Cc1ccc(O)cc1)N1Cc2ccccc2CC2(CCN(Cc3ccncc3)C2)C1 (stereo unspecified) the results were Pf Dd2 growth 7.94µM*.
Cn1c(C(=O)N2CCC3(CCNC(=O)CC3)CC2)cc2c(Cl)cccc21 was read as Pf Dd2 growth -5.6%.
Screening COc1ccc(NC(=O)CC2Nc3ccccc3NC2=O)cc1 (stereo unspecified) returned Pf Dd2 growth -26.9%.
CCOC(=O)C1CCN(S(=O)(=O)c2cc3c4c(c2)C(C)C(=O)N4CCC3)CC1 (stereo unspecified) was read as Pf Dd2 growth inactive.
For CCCNC(=O)O[C@@H]1CC[C@]2(C)[C@H](CC[C@@H](O)[C@H]2CC(=O)N2CCCCC2)[C@]1(C)CO the results were Pf Dd2 growth inactive.
`COc1ccc(-c2cc(-c3ccncc3)c3cncn3c2)cc1` gave Pf Dd2 growth 11.2µM*.
`CCn1ccc(C(=O)N2CCC(CC(=O)NC3CC3)C2)n1` (stereo unspecified) gave Pf Dd2 growth -6.7%.
For Cc1cccc(CNC(=O)c2oc3c(c2C)-c2nn(Cc4ccccc4Cl)cc2CC3)c1 the results were Pf Dd2 growth -24.9%.
O=C(c1ccc2c(c1)N(Cc1cccc(F)c1)C(=O)c1ccccc1S2)N1CCOCC1 was read as Pf Dd2 growth -17.4%.
Cn1c([C@H]2CCN(S(=O)(=O)c3ccc(F)cc3)C2)nc2ccccc21 was read as Pf Dd2 growth inactive.
For Cc1ccccc1Nc1nn2c(=O)c3ccc(C(=O)NCC(C)c4ccccc4)cc3nc2s1 (stereo unspecified) the results were Pf Dd2 growth 12.6µM*.
Screening c1cc(-c2n[nH]c(C3CCCCN3)n2)ccn1 (stereo unspecified) returned Pf Dd2 growth 0.2%.
Screening COCCOc1ccc2c(n1)CCN(C(=O)c1cccs1)C2 returned Pf Dd2 growth -16.5%.
`COc1cccc(CC(=O)N2CCCN(c3cc(-c4ccc(Br)cc4)[nH]n3)CC2)c1` gave Pf Dd2 growth -16.4%.
Screening COC(=O)c1c(NC(=O)COc2ccc(OC)cc2)sc2c1CCC(C)C2 (stereo unspecified) returned Pf Dd2 growth -0.7%.
`O=C(Cn1nc2c(cc1=O)CCCC2)N[C@@H](Cc1ccccc1)C(=O)O` gave Pf Dd2 growth -6.2%.
`C[C@@]1(O)CCN(CC2CCCCC2)C[C@H]1N1CCCC1` gave Pf Dd2 growth -18.2%[5.79 µM].
CCOc1ccccc1CN1CCN(c2ccnc(N)n2)CC1CCO (stereo unspecified) was read as Pf Dd2 growth inactive.
COCc1nncn1C1CCN(C(=O)c2ccc(F)cc2F)CC1 was read as Pf Dd2 growth inactive.
`O=C(O)c1cccc(C(=O)N2C[C@@H]3C[C@H](C2)c2ccc(NC(=O)c4cccs4)c(=O)n2C3)c1` gave Pf Dd2 growth 15.9%.
`COc1ccccc1-n1c(/C=C/c2c(C)n(C)c3ccccc23)nc2ccccc2c1=O` gave Pf Dd2 growth 3.98µM*.
`CSc1cccc(NC(=O)O[C@@H]2CC[C@]3(C)C(CC[C@@H](O)[C@H]3CC(=O)NCc3ccccc3)[C@]2(C)CO)c1` (stereo partly specified) gave Pf Dd2 growth 11.2µM*.
Cc1ccc(NC(=O)C2CCN(C(=O)c3ncn4c3COC(c3ccccc3)C4)CC2)cc1C (stereo unspecified) was read as Pf Dd2 growth inactive.
Cc1cc(C)n(CCC(=O)N[C@@H]2CN(c3ccncn3)C[C@H]2CN(C)C)n1 was read as Pf Dd2 growth 19.6%.
For O=S(=O)(NCC1Cn2cccc2CN1Cc1cccnc1)c1ccc(F)cc1 (stereo unspecified) the results were Pf Dd2 growth -15.1%.
Cc1cccc(C(=O)N2C[C@@H](CO)[C@H](N(C)C)C2)n1 was read as Pf Dd2 growth 29.2%.
`O=C(NCc1cc2ccc(F)cc2[nH]c1=O)C1CC2(CCNCC2)CN1` (stereo unspecified) gave Pf Dd2 growth -5.7%.
`CC[C@@]1(O)CCN(C(=O)CCn2nc(C)c(C(C)=O)c2C)C[C@H]1O` gave Pf Dd2 growth -3.7%.
Screening COc1ccccc1C(=O)N1CCC2CC(=O)NCCC2C1 (stereo unspecified) returned Pf Dd2 growth 7.5%.
`O=C(Cn1ccc(=O)[nH]c1=O)N1CCCC(c2[nH]ncc2-c2ccc(F)cc2)C1` (stereo unspecified) gave Pf Dd2 growth 8.3%.
`CC(C)CCNC(=O)Cn1c(-c2cccs2)cc2cc(F)ccc21` gave Pf Dd2 growth 4.47µM*.
`Cc1ccc(-c2cc3c(=O)n(CCNC(=O)c4ccc(C)s4)ccn3n2)c(C)c1` gave Pf Dd2 growth inactive.
